Lmaj promast = inhibitors of Leishmania major promastigote growth; Leishmania major promastigotes, resazurin fluorescence viability; 200,000 tested, 9% active; inhibition, % at 10 µM; in the data active = inhibition above about 50%;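 also: promastigotes grown with compound for 44 hours at 28 °C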
Arbovirus inh = blocks arbovirus infection | arbovirus infection cell-based antiviral screen | inhibition, % at 10 µM | 200,000 tested, 0.37% active | AID 1251; in the data active = inhibition above about 30%
CHOP inhibitor = inhibitors of CHOP induction in ER stress response | inhibition, % at 10 µM | AID 2732 | 220,000 tested, 3.8% active | CHO-K1 CHOP-promoter luciferase, tunicamycin-induced, 15-18 h;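 active = compounds that reduced the stress-induced luciferase reporter signal by more than about 70% of percent inhibition, limit read from the data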;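 also: 0% = tunicamycin plus vehicle and 100% = wells without tunicamycin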
WT yeast gro inh = growth inhibition of WT yeast, mitochondrial fusion screen | AID 1362 | 190,000 tested, 2.1% active | mitochondrial fusion phenotypic screen, WT strain | inhibition, % at 10 µM; in the data active = inhibition above about 58%; tested in S. cerevisiae
Numbers without * were called inactive; · = no result given. Sampled rows, rich in hits. Any-hit rate of the full collection: about 12%.

SMILES	Lmaj promast	Arbovirus inh	CHOP inhibitor	WT yeast gro inh
COC(=O)C1=C(CSc2nc3ccccc3o2)NC(=O)NC1c1cc(C)ccc1C (centres undefined)	22	16	80*	75*
Cc1cc(NC(=O)CCSc2ccccc2)ccc1Br	7	5	-1	34
COc1ccc(-c2c[n+](CC(=O)OC3CC(C)CCC3C(C)C)c3n2CCC3)cc1 (centres undefined)	100*	3	31	12
CCN(CC)CCSc1nc2ccccc2c(=S)n1-c1ccccc1	82*	-33	18	20
CCCC1CCC(c2ccc(C(N)=O)cc2)CC1 (centres undefined)	-8	14	·	2
CCCN(CCC)CCc1cccc2c1CC(=O)N2	·	·	-10	·
COc1cccc(C(=O)N2CCN(C3CCN(Cc4ccccc4)CC3)CC2)c1	90*	-7	17	12
O=C(CSc1nnnn1-c1ccccc1)Nc1ccc(N2CCOCC2)c(Cl)c1	-7	-10	34	10
CC(CCc1ccccc1)NC(=O)/C=C/c1ccc(Cl)cc1 (centres undefined)	52*	19	-21	36
CCCOc1ccc(C(=O)Nc2ccc(S(=O)(=O)Nc3cc(C)nc(C)n3)cc2)cc1	·	·	-4	·
CCOC(=O)c1c(NC(=O)C2c3ccccc3Oc3ccccc32)sc(C(=O)N(CC)CC)c1C	19	-2	43	-7
CC(C)OP(=O)(OC(C)C)C(Nc1ccccc1)c1cccnc1 (centres undefined)	·	·	6	·
S=C1NC2(CCCCC2)Cc2ccccc21	0	17	14	69*
O=C(NCCN1CCOCC1)c1cn(CCc2ccccc2)nn1	-3	11	14	9
COc1ccc(S(=O)(=O)N2CCN(C3CCN(Cc4ccccc4)CC3)CC2)cc1	94*	-6	-20	-3
CCCN1CCC(NC(=O)Nc2cccc3ccccc23)CC1	·	·	0	·
COc1cc(/C=N/NC(=S)Nc2cccc(Cl)c2C)ccc1OCC(=O)N1CC(C)OC(C)C1 (centres undefined)	-2	-14	-21	-3
Cc1cccc(N2CCN(C(c3cccs3)c3nnnn3C(C)(C)C)CC2)c1C (centres undefined)	76*	14	77*	47
COc1cccc(/C=C/C(=O)c2cccc([N+](=O)[O-])c2)c1OC	100*	-27	8	-13
Cc1cc(NC(=O)c2ccccc2[N+](=O)[O-])ccc1Br	16	5	20	17
O=C(N/N=C/c1ccccc1F)c1ccc(COc2ccccc2Cl)o1	28	2	45	8
COc1ccc(Oc2nc(-c3ccccc3)ncc2C(=O)O)cc1	-16	4	1	6
Cc1ccc2oc(-c3cccc(NC(=S)NC(=O)c4cccs4)c3)nc2c1	-2	1	-10	17
O=C(c1cc2ccccc2oc1=O)N(Cc1ccc2c(c1)OCO2)Cc1ccco1	8	2	10	26
CCC1Cc2c(nc3c4c(nc(N5CCOCC5)c(C#N)c24)NC(C)=N3)O1 (centres undefined)	15	·	·	·
SMILES	Lmaj promast	Arbovirus inh	CHOP inhibitor	WT yeast gro inh
COc1cccc(NC(=S)NNC(=O)C(C)n2nc(C)c([N+](=O)[O-])c2C)c1 (centres undefined)	-8	0	-12	3
CCN1CCN(CC(=O)Nc2ccc(Cl)c(S(=O)(=O)N(C)C)c2)CC1	-2	4	8	-40
CCN1CCCC1CNC(=O)C(=O)Nc1cccc(OC)c1 (centres undefined)	53*	7	3	8
COc1cccc(N(C(=O)Cn2nnc(-c3ccc(Cl)cc3)n2)C(C(=O)NCC2CCCO2)c2ccc(C)cc2)c1 (centres undefined)	-4	9	80*	12
Cc1ccc(NC(=S)N(CCCN2CCCC2)Cc2cccn2Cc2ccc(Cl)cc2)cc1C	101*	-30	53	76*
O=[N+]([O-])c1ccc(N=Nc2c(Cl)cc(O)cc2Cl)cc1	·	·	102*	·
CC1=Nc2ccccc2N=C(NC(=O)CN2CCN(c3ccccc3)CC2)C1c1ccccc1 (centres undefined)	1	-6	-4	-2
Cc1cc(C)n(-c2cc(N3CCN(S(=O)(=O)c4ccc(C)c(C)c4)CC3)ccc2[N+](=O)[O-])n1	-7	6	55	10
CCN(CC)S(=O)(=O)c1cccc(NC(=O)C2SC(=Nc3ccc(C)cc3C)C(C(=O)NC(C)COC)=C2N)c1 (centres undefined)	-7	-30	39	-16
CCC(=O)OCCNc1cc(SCCC(=O)OC)c2nonc2c1[N+](=O)[O-]	14	-7	10	2
COc1ccc(C2CC(c3cccs3)=NN2c2ccc(C=O)cc2)cc1 (centres undefined)	92*	-29	29	18
Cc1ccc(S(=O)(=O)NCCC(=O)N2CCN(Cc3ccccc3)CC2)cc1	-8	9	82*	-9
O=[N+]([O-])c1ccccc1NCCNS(=O)(=O)c1ccc(Cl)cc1	31	7	29	-3
Cc1nn(C)c(C)c1CN(Cc1nc(CCC(C)C)no1)C(C)C	0	7	68	4
O=C(COC(=O)CCc1ccccc1)Nc1cc(S(=O)(=O)N2CCOCC2)ccc1N1CCCC1	-5	7	5	5
CC(=O)N1CCc2c(sc3c2c(=O)n(-c2ccccc2)c(=O)n3Cc2ccccc2Cl)C1	98*	-7	41	-5
COc1cccc(N2CCN(c3ncnc4c3cnn4-c3ccc(C)cc3C)CC2)c1	7	27	98*	27
CCN1CC(CN(C)Cc2cn(-c3cccc(C)c3)nc2-c2cccc(F)c2)CC1=O (centres undefined)	35	-24	-7	22
O=C(Nc1ccc(N2CCOCC2)cc1)C1CC(=O)N(c2ccc(F)cc2)C1 (centres undefined)	-7	-4	6	-13
O=C1NC(=Nc2ccc(Cl)cc2)SC1Cc1cc(Cl)ccc1Cl (centres undefined)	1	-1	71*	11
CC(Sc1nc(-c2ccc(F)cc2)cs1)C(=O)Nc1ccc(Cl)cn1 (centres undefined)	61*	-8	12	22
COC(=O)c1ccccc1NC(=O)c1cc(C2CC2)on1	-7	8	43	25
CC1=C(C)C(=O)N(c2ccccn2)C1=O	-2	5	13	-36
CCN(CCn1cccn1)Cc1c(C(=O)N2C[C@@H](C)O[C@@H](C)C2)nc2ccc(Cl)cn12	-8	3	-3	-8
O=S(=O)(NCCn1ccc2ccccc21)c1ccccc1	-4	19	22	-2
SMILES	Lmaj promast	Arbovirus inh	CHOP inhibitor	WT yeast gro inh
CC(C)C[C@H](NC(=O)c1nc[nH]c1C(=O)N1CCN(C(=O)OC(C)(C)C)CC1)C(=O)OC(C)(C)C	2	32*	-5	10
COc1ccc(CCNC(=O)CC2SC(=NCc3ccccc3)NC2=O)cc1 (centres undefined)	-2	8	8	0
O=C(O)CCN1C(=O)S/C(=C\c2cccnc2)C1=O	·	·	-4	·
COc1ccc(-n2nnnc2SCC(=O)Nc2ccccc2N2CCOCC2)cc1	99*	-7	-4	7
CC(=O)OCCNc1cc(N2CCN(C)CC2)c2noc3c2c1C(=O)c1ccccc1-3	17	-13	19	45
COc1cccc(OCCNC(=O)c2cccc(OC)c2)c1	1	-4	-15	-6
Cc1ccc(NC(=O)C2SC(=Nc3ccccc3)C(C(=O)Nc3ccc(Cl)cc3)=C2N)cc1 (centres undefined)	-6	-12	28	66*
CCOC(=O)C1CCN(S(=O)(=O)c2ccc(Br)c(OCC)c2)CC1	-5	2	88*	-3
Nc1ccc(Oc2ccc3nc(-c4ccccc4)c(-c4ccccc4)nc3c2)cc1	66*	-9	34	-115
COc1ccccc1NS(=O)(=O)c1cccc(NC(=O)c2ccc3ccccc3n2)c1	43	24	46	30
COc1cc(CNc2ccc(C(=O)O)cc2)cc(Br)c1OCC(=O)NC(C)(C)C	-9	1	8	3
CC(C)N1C(=O)S/C(=C/c2cccnc2)C1=O	71*	12	-16	5
Cn1cc(SCC(=O)Nc2nc3ccccc3s2)c2ccccc21	-2	-2	71*	-32
